Assay outcomes (PubChem BioAssay)
tim23-1 inh = tim23-1 yeast growth inhibition; actives 1.3% (n = 330,000); S. cerevisiae tim23-1 growth, BacTiter-Glo luminescence, 24 h; AID 463212; inhibition, % at 20 µM;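 active = growth inhibition of the mutant yeast at or above 50%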;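 note: temperature-sensitive mutant grown at 25 °C; plate controls were DMSO-treated mutant yeast for no effect and medium wells lacking yeast for full effect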
PfHsp90 yeast 2 = inhibits growth of yeast expressing Plasmodium falciparum Hsp90; S. cerevisiae expressing PfHsp90, BacTiter-Glo ATP, 48 h; yeast lacking PDR1 and PDR3 efflux regulators; inhibition, % at 9.4 µM; actives 0.32% (n = 310,000);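 active = every replicate shows inhibition above about 80%, whatever the replicate mean, limit read from the data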;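 note: 0% = DMSO neutral controls and 100% = 20 µM radicicol positive controls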
TIM10 inh = inhibits growth of TIM10 yeast strain. S. cerevisiae TIM10 strain growth, BacTiter-Glo luminescence, 24 h. actives 1.4% (n = 330,000). inhibition, % at 10 µM;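 active = inhibition of 40% or more at the single tested concentration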;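 note: wild-type TIM10 isogenic control strain grown at permissive 25 °C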
NLRP3 yeast inh = inhibitors of NALP3 inflammasome in yeast; actives 0.39% (n = 330,000); inhibition, % at 10 µM; Yeast reconstituted NLRP3/ASC/caspase-1, beta-gal luminescence, 24 h;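 active = inhibition of 50% or more; inactive = inhibition below 50%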;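 note: plate controls were induced DMSO wells for no effect and uninduced yeast grown without galactose for full effect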
tim10-1 inh = inhibits growth of tim10-1 mutant yeast | AID 463190 | S. cerevisiae tim10-1 ts strain growth, BacTiter-Glo, 24 h | actives 2.2% (n = 330,000) | inhibition, % at 20 µM;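 active = inhibition of at least 40%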;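 note: mutant grown at 25 °C; 0% = DMSO wells with yeast and 100% = wells holding no yeast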
tim10-1 conf = tim10-1 yeast growth inhibition, confirmed. inhibition, % at 20 µM. S. cerevisiae tim10-1 ts strain growth, BacTiter-Glo, 24 h. AID 463213. shares compounds with tim10-1 inh. actives 56% (n = 7,400);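 active = inhibition of yeast growth at or above a set limit in either of two repeat tests at 20 µM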;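 note: tim10-1 mutant grown at permissive 25 °C to find synthetic lethal compounds; 0% = DMSO yeast wells and 100% = medium wells without yeast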
tim10 confirm = confirmation of TIM10 yeast growth inhibitors | shares compounds with TIM10 inh | inhibition, % at 10 µM | actives 63% (n = 4,600) | AID 463215 | S. cerevisiae tim10 strain growth, BacTiter-Glo luminescence, 24 h;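 active = inhibition of yeast growth at or above a set limit in either of two replicates at 10 µM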;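 note: this counterscreen used the strain with wild-type TIM10; 0% = yeast with DMSO and 100% = medium wells lacking yeast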
The depositor's hits bear a star; . = not tested or not shown. A selection: hits, their analogues and other compounds. The true share with any hit is near 3.7%.

SMILES	tim23-1 inh	PfHsp90 yeast 2	TIM10 inh	NLRP3 yeast inh	tim10-1 inh	tim10-1 conf	tim10 confirm
O=C(Nc1ccc(OC(F)F)cc1)Nc1cccc(C(F)(F)F)c1	44	17	63*	23	57*	51*	52*
CC1CCN(C2CC(=O)N(c3ccccc3)C2=O)CC1 (centres undefined)	28	15	6	25	27	.	.
O=C1CCN(c2ccccc2)N1	.	21	.	.	.	.	.
C/C(=N\OCc1ccc(C#N)cc1)c1ccccc1	12	1	-14	36	1	.	.
Nc1cccc(-c2nc3ccccc3s2)c1	35	-21	4	26	26	.	.
O=C(c1ccco1)N1CCN(c2ncnc3scc(-c4ccccc4)c23)CC1	28	13	44*	-2	47*	42*	-3
Cc1cc(Sc2nc(N)ncc2[N+](=O)[O-])ncn1	41	39	49*	26	51*	48*	32*
O=C(Nc1nc2ccc(F)cc2s1)c1cccc(S(=O)(=O)N2CCc3ccccc32)c1	28	13	50*	0	40*	21	-1
O=S(=O)(Nc1ccc(Cc2ccncc2)cc1)c1ccc(Cl)c(Cl)c1	-37	-8	-50	-7	-11	.	.
Cc1c(NC2=CC(=O)CC(C)(C)C2)c(=O)n(-c2ccccc2)n1C	10	-10	-11	5	2	.	.
O=C(NCc1ccc2[nH]c3c(c2c1)CCCC3)c1ccc(S(=O)(=O)N2CCCCC2)cc1	6	-12	1	12	7	.	.
S=C(NN=C1C2CC3CC(C2)CC1C3)Nc1ccccc1	48	0	51*	-1	60*	46*	-25
Cc1cc(S(=O)(=O)N2CCN(CC(=O)N(C)Cc3ccccc3)CC2)ccc1Br	42	.	14	12	27	.	.
CC(C)Cc1nc(N2CCN(C(=O)C(C)C)CC2)c(C#N)c2c1CCC2	31	5	12	23	19	.	.
S=C(NCCSCc1ccc(Cl)cc1Cl)Nc1ccccc1	0	-20	59*	35	48*	45*	53*
COC(=O)CN1C(=S)N(c2ccc(OC)cc2)C(=O)/C1=C/c1ccc(OC)cc1	39	-4	27	-18	50*	37*	.
COc1cc2c(cc1OC)C(COc1ccc(F)cc1)NCC2 (centres undefined)	33	4	45*	20	43*	36*	42*
CC1=Nc2ccccc2/C1=C\c1nc(-c2ccccc2)oc1O	26	-20	45*	23	42*	34*	35*
COC(=O)N1C(=O)[C@](c2ccccc2)(C(C)C)N1C(=O)OC	23	-14	23	11	20	.	.
O=Nc1c2nc3ccccc3n(O)c-2c2ccccc12	40	.	75*	-1	84*	83*	71*
O=[N+]([O-])c1cccnc1N1CCC(c2cc(-c3ccc(Cl)cc3)n[nH]2)CC1	14	57	49*	19	43*	37*	46*
CCC(=O)N(Cc1ccco1)c1nc(C(=O)Nc2ccc(Cl)cc2)c(C)s1	35	5	44*	13	46*	35*	38*
Cc1cc(/C=c2/sc3nc4ccccc4n3c2=O)c(C)n1-c1ccccn1	37	19	36	11	31	.	.
CC1(C)SC(=S)N(/N=C/c2ccccc2O)C1N(O)C(=O)Nc1ccccc1 (centres undefined)	21	-9	-2	6	-4	.	.
Cc1cc2cc(C)c(NCCNC(=O)c3ccccc3Cl)nc2cc1C	33	18	44*	16	42*	30	26
SMILES	tim23-1 inh	PfHsp90 yeast 2	TIM10 inh	NLRP3 yeast inh	tim10-1 inh	tim10-1 conf	tim10 confirm
Cc1nn(C(C)C(=O)NCCCN2CCCC2)c(=O)c2nn(-c3ccccc3)c(C)c12 (centres undefined)	0	-24	-6	-3	-1	.	.
CCN(CC)CCOC(=O)c1ccc(NC(=O)CSc2nnc(-c3cccs3)n2CC)cc1	.	-46	.	.	.	.	.
CCCCOc1ccc(C(=O)NNC(=O)c2cnccn2)cc1OC	11	.	8	13	15	.	.
CCOC(=O)c1cnc2c(OC)cccc2c1Nc1ccc2c(c1)OCCO2	42	-9	35	5	44*	32*	.
Cc1cn(C2CCCCC2)c(=O)[nH]c1=O	.	2	.	.	.	.	.
COc1ccccc1NC(=O)CSC1CC(=O)N(c2ccc3c(c2)OCO3)C1=O (centres undefined)	31	3	20	25	47*	45*	.
NS(=O)(=O)c1cccc(NC(=O)Cc2ccc(Cl)c(Cl)c2)c1	-8	1	-43	4	10	.	.
CCc1cccc2sc(N3CCN(C(=O)c4ccc([N+](=O)[O-])o4)CC3)nc12	8	8	58*	47	79*	74*	89*
Cc1cccc(C)c1NC(=O)C1CCCN1C(=O)Nc1cccc(F)c1 (centres undefined)	8	-4	-13	11	6	.	.
Cc1cc(C)c2sc(N(CCCN(C)C)C(=O)c3ccc(S(=O)(=O)N4CCCc5ccccc54)cc3)nc2c1	20	-27	51*	22	54*	41*	33*
COCCn1c(SCc2nc3ccccc3c(=O)[nH]2)nc2ccccc2c1=O	4	-11	19	3	16	.	.
O=C(N/N=C/c1sc(N2CCCCC2)nc1-c1cccs1)C1CC1	48	14	47*	12	47*	36*	36*
CCCOc1ccc(CN(CCC#N)C(=S)NC(=O)c2ccccc2)cc1	42	-85	43*	6	48*	35*	-14
Cn1nc(C(F)(F)F)c2cc(NC(=O)OCc3ccc(F)cc3)sc21	-6	-15	56*	18	58*	49*	54*
O=C1OC(CC(=O)N(Cc2nnc(-c3ccccc3Cl)o2)C2CC2)c2ccccc21 (centres undefined)	22	9	11	-3	7	.	.
O=C(CCCOc1cccc(Br)c1)NC1CCC(O)CC1 (centres undefined)	-3	-7	-5	8	11	.	.
COc1ccccc1Nc1nc(N)nc(CSC(=S)N2CCCCC2C)n1 (centres undefined)	38	3	49*	10	42*	27	-23
O=C1OC(c2ccc(F)cc2)=C/C1=C\c1ccc([N+](=O)[O-])o1	-142	.	64*	3	71*	41*	59*
